Screening results from PubChem.
ATG4B inhibitor: blocks human ATG4B protease cleavage of LC3 substrate; AID 504462; ATG4B cleavage of LC3-PLA2, NBD-HPC fluorescence, 1 h; Q9Y4P1; 340,000 compounds, 0.51% hits; inhibition, % at 8.33 µM; in the data active means inhibition above about 40%
Target sequence (Q9Y4P1 whole entry, looked up): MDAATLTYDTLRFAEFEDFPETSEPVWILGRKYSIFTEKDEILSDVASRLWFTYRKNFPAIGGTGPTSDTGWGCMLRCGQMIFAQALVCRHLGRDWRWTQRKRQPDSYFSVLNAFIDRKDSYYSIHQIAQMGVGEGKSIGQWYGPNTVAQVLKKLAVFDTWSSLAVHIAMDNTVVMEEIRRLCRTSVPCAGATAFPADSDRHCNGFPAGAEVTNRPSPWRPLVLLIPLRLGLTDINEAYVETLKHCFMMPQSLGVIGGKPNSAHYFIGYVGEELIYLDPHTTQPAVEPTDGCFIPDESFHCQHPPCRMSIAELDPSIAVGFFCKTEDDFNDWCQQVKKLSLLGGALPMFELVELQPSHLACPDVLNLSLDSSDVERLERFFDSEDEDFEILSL
NSD2 inh: NSD2 (human) methyltransferase inhibition; AID 743445; inhibition, % at 12.5 µM; O96028; NSD2 peptide methylation, AlphaScreen, 120 min; 310,000 compounds, 0.54% hits; in the data active means inhibition above about 50%
Vif imaging: HIV Vif inhibition; AID 602346; inhibition, % at 7.49 µM; 340,000 compounds, 0.35% hits; HEK293T cells, Vif self-association by quenched fluorescence, imaging, 24 h; in the data active means inhibition above about 50%, passing the limit was not always enough
N-glyco inh: N-linked glycosylation inhibition; D54 ERlucT glycosylation luciferase reporter, 24 h; percent of 100 nM tunicamycin response; reporter increase, % at 12.5 µM; 360,000 compounds, 0.23% hits;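 active means mean luciferase reporter signal, scaled so untreated is 0 and the glycosylation-blocking control 100, at or above a set limit in every replicate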;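 further: luciferase carries N-glycosylation sites so blocking glycosylation raises the light; 0% = median of neutral control wells and 100% = median of 100 nM tunicamycin wells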
DSG3 Ab inh: blocks pemphigus antibody binding to human desmoglein-3 | P32926 | DSG3-coupled beads, scFv-anti-DSG3-GFP binding, flow cytometry; stronger effect = lower value | binding (percent of control), % at 10 µM | 310,000 compounds, 0.48% hits | AID 588358;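 active means binding more than 3 SD below its plate's average and above zero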
CaV13 ICDI inh: Disruptors of the CACNA1D IQ motif to Ca2+-dependent inactivation inhibitor domain association, primary screening, Förster resonance energy transfer in intact living …. HEK cells, CFP/YFP FRET ICDI-IQ, plate reader, 10 min; percent FRET-ratio fall versus neutral wells. inhibition, % at 12.3 µM. 340,000 compounds, 0.098% hits. AID 743397;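 active means mean replicate inhibition of at least 30% and at least 1% of replicates passing that level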;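 further: 0% = median of the neutral control wells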
An asterisk follows results filed as active; i = inactive; . = no result given; + = active, no number. Compounds with a hit are over-represented: about 1.9% of the library has one in this group of screens.

SMILES | ATG4B inhibitor | NSD2 inh | Vif imaging | N-glyco inh | DSG3 Ab inh | CaV13 ICDI inh
NC(=O)c1ccc(NC(=O)COC(=O)c2c3c(nc4ccccc24)/C(=C\c2cccs2)CCC3)cc1 | -21 | 3 | -3 | 1 | 90 | 4
Cc1ccc(C(=O)OCC(=O)Nc2c(C)nn(-c3ccccc3)c2C)c(O)c1 | . | -1 | -11 | -1 | 94 | 51*
COC(=O)c1ccc(OCC(O)CN(CCO)CCO)cc1 (stereo not drawn) | -3 | 1 | -10 | 4 | 99 | -4
COc1ccc(C2C(C(C)=O)=C(C)N=c3s/c(=C\c4ccco4)c(=O)n32)c(OC)c1 (stereo not drawn) | -6 | 12 | -4 | 1 | 100 | -6
Oc1c(Br)cc(Br)cc1C=NCc1ccc(F)cc1 | 74* | -5 | -4 | -1 | 100 | -132
CC(=O)Nc1ccc(CN2CCN(CC=C(C)C)C(CCO)C2)cc1 (stereo not drawn) | -5 | 0 | 2 | 1 | 91 | -5
Cc1ccc(OCCCC(=O)NCc2ccco2)cc1 | -2 | 0 | 3 | 2 | 104 | -4
O=C(CCN1C(=O)/C(=C/c2ccc(F)cc2)SC1=S)NNC(=O)c1cccnc1 | 4 | -1 | -8 | -2 | 88* | -3
O=S(=O)(O)c1cc(Cl)cc(N=Nc2ccc(O)cc2O)c1O | 23 | 113* | -6 | -3 | 99 | -17
Cc1ccc(C(=O)CNc2ccc(C)c(Cl)c2)cc1 | 6 | -1 | -1 | 0 | -6.7* | -6
COc1ccccc1-c1cc(C(F)(F)F)nc(S(=O)(=O)CCCC(=O)Nc2cccnc2Cl)n1 | -3 | 0 | 29 | -6 | 106 | -5
OCC1OC(Oc2cccc3ccccc23)C(O)C(O)C1O (stereo not drawn) | -4 | -1 | -17 | 1 | 95 | -4
COc1c(Cl)cc(-c2noc(C)c2C(=O)NCc2ccc3c(c2)OCO3)cc1Cl | -10 | . | 15 | -1 | 111 | 71*
O=C1CC(c2ccccc2)CC(O)=C1C=Nc1ccccc1Cl (stereo not drawn) | 5 | 0 | -13 | 1 | 116 | -3
CCN(CC)c1ccc2cc(S(=O)(=O)c3ccc(Cl)cc3)c(=O)oc2c1 | -9 | . | i | -3 | 105 | +
CS(=O)(=O)c1ncc(Cl)c(C(=O)Nc2ccc(OC(F)F)cc2)n1 | 3 | 14 | 54* | -15 | 101 | .
CC(=O)c1sc(NC(=O)C2CCN(C(=O)c3ccccc3C)CC2)nc1-c1ccccc1 | -11 | 17 | -14 | 0 | 103 | -7
Cc1cc(/C=C2\C(=N)N3N=C(C(C)C)SC3=NC2=O)c(C)n1Cc1ccccc1 | -3 | -2 | -1 | 4 | 104 | -20
NC(=O)CC(NC(=O)Cc1ccc(Cl)cc1)c1ccc(NC2CC3CCC2C3)c([N+](=O)[O-])c1 (stereo not drawn) | -15 | . | -14 | 37* | 94 | -9
CCNC(=O)NC(=O)C(C)Sc1nc2ccccc2c(=O)n1-c1cccnc1 (stereo not drawn) | -3 | 0 | 1 | -1 | . | -6
CN(C)c1ccc(-n2cccc2/C=C/[N+](=O)[O-])cc1 | -6 | . | -2 | 64* | 96 | -7
COc1cc(-c2coc3c(C(=O)NCc4ccc(OC)c(OC)c4)cccc23)ccc1O | . | 0 | -33 | 91* | . | -6
Cc1cccc2nc(C(=O)Nc3cc(Cl)ccc3-n3cncn3)cn12 | -4 | -2 | 75* | 0 | . | -5
C[C@@H](NC(=O)c1nc[nH]c1C(=O)N1CCN(c2ccccc2)CC1)c1ccccc1 | -8 | . | 3 | 28* | 105 | -5
CCC(=O)Nc1ccc2c(c1)C(=O)c1ccccc1C2=O | -8 | -3 | . | 1 | 101 | -5
CCN(CC)CCOC(=O)c1ccc(N/C=C(/C#N)c2nc(-c3cc4ccccc4oc3=O)cs2)cc1 | 23 | -1 | 58* | -2 | 91 | -5
